Experimental findings from ChEMBL document CHEMBL4808148, “HDAC6 screening dataset using tau-based substrate in an enzymatic assay yields selective inhibitors and activators” (2021) are described below.

Among all 5,600 compounds or so, about 390 (7%) showed an effect of 50% or more. The sample as a whole holds a higher share of strong results than the screen did.

The target of the experiment is T1, Protein deacetylase HDAC6 (Homo sapiens) (UniProt Q9UBN7).
T1 sequence (whole entry): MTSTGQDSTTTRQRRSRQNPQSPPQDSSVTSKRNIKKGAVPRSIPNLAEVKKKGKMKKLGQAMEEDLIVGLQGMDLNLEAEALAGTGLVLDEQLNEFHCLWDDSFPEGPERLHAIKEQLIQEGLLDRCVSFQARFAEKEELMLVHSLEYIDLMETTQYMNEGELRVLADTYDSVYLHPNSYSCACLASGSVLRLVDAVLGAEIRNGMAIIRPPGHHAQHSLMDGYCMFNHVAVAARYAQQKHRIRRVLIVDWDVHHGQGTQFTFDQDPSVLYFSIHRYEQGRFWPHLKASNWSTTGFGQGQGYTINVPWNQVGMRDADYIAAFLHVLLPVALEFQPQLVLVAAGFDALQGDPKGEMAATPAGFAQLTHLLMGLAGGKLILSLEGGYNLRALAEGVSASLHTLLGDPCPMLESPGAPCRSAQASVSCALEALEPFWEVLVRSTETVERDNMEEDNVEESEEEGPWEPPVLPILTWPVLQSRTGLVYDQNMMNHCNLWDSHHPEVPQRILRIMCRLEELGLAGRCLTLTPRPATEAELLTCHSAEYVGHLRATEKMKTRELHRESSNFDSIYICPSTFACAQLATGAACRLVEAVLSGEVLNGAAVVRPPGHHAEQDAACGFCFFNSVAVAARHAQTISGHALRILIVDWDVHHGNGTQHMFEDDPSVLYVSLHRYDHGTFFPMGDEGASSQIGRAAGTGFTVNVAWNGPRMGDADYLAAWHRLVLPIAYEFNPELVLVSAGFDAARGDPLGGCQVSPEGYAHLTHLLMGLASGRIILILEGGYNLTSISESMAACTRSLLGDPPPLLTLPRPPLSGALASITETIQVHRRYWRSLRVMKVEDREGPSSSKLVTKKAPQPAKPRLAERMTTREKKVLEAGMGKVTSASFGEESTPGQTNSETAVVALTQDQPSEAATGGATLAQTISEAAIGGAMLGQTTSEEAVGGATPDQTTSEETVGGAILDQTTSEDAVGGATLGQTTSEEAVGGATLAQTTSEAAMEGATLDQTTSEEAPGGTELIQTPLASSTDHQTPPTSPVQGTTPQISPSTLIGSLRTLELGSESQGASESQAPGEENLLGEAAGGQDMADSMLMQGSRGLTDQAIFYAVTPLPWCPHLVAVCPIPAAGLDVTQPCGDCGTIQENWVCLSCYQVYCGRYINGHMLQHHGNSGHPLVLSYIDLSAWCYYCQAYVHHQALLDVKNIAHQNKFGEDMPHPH
Conditions: at 10 µM.
Consider `O=c1c(-c2ccc(O)cc2)coc2cc(O)ccc12`, for which the inhibition turned out to be 101%.

For `O=C(/C=C/c1ccc(O)c(O)c1)c1ccc(O)cc1O`, the inhibition was found to be 97.5%.

For the compound `Cc1nc2ccc(NC(=O)Nc3ccnc4cccnc34)cc2o1`, the inhibition was 76%.

As to `CCCCN1CC(O)C(O)C(O)C1CO` (stereo unspecified), the inhibition is -6.7%.

`COc1cc(C(=O)NCC2(N(C)C)CCCC2)cc(OC)c1OCc1ccccc1`: the inhibition was found to be 0.96%.

Turning to `O=C(O)CCCN1C(=O)c2cccc3cccc(c23)C1=O`, the inhibition was -3.55%.

On to `CC(=O)Nc1cccc(O)c1`, for which the inhibition is 34.1%.

Regarding `CCCCCNCC(N)=O`, the inhibition is 19.9%.

With `O=C(Nc1ccccc1)N1CCC(Cc2cnc3ccccc3c2)CC1`, the inhibition is 27.7%.

Consider `CSCC[C@H](NC(=O)[C@H](CC(C)C)NC(=O)CNC(=O)[C@H](Cc1ccccc1)NC(=O)[C@H](Cc1ccccc1)NC(=O)[C@H](CCC(N)=O)NC(=O)[C@H](CCC(N)=O)NC(=O)[C@@H]1CCCN1C(=O)[C@H](CCCCN)NC(=O)[C@@H]1CCCN1C(=O)[C@@H](N)CCCN=C(N)N)C(N)=O`, for which the inhibition stood at 37.9%.

Turning to `Cc1c(NC(=O)N2CCOCC2)ccc2c1c1ccccc1n2C(C)C`, the inhibition came to 21.6%.

On to `CCCCCCCC(=O)N[C@H](CN1CCCC1)[C@H](O)c1ccc2c(c1)OCCO2`, for which the inhibition turned out to be 6.2%.

Consider `O=C(/C=C/c1ccc(O)c(O)c1)OCCc1ccccc1`, for which the inhibition stood at 80.7%.

As for `Cc1onc(-c2c(Cl)cccc2Cl)c1C(=O)N[C@@H]1C(=O)N([C@@H](C(=O)O)C(C)(C)C)[C@@H]1S`, the inhibition was determined as -9.26%.

In the case of `Cn1cc(/C=C2/C(=O)Nc3cccnc32)c2ccccc21`, the inhibition was determined as 99.5%.

In the case of `CCC(C)C(CC)C(N)=O` (stereo unspecified), the inhibition worked out at 2.6%.

Consider `CN[C@@H]1[C@@H](O)[C@H](O[C@@H]2[C@@H](O)[C@H](O[C@H]3O[C@H](CN)[C@@H](O)[C@H](O)[C@H]3O)[C@@H](N)C[C@H]2NC(=O)[C@@H](O)CN)OC[C@]1(C)O`, for which the inhibition turned out to be -4.97%.

As for `NC1=NCC2c3ccccc3Cc3ccccc3N12` (stereo unspecified), the inhibition is 4.93%.

For the compound `[O-][S+](c1ccccc1)c1ccc2nnnn2n1` (stereo unspecified), the inhibition is -5.95%.

Take `C=CC[N+]12CC[C@@]34c5ccccc5N5/C=C6/[C@H]7C[C@H]8[C@@]9(CC[N@@+]8(CC=C)C/C7=C/CO)c7ccccc7N(/C=C(/[C@@H](C[C@@H]31)/C(=C\CO)C2)[C@H]54)[C@@H]69` (stereo partly specified): the inhibition came to 31.2%.

Regarding `C/N=c1/nc(-c2ccccc2)n(-c2ccccc2)s1`, the inhibition stood at 83.4%.

On to `CCCCCCCCCCCCCCC[C@@H](O)[C@@H](N)CO`, for which the inhibition was 26%.

Take `O=C(O)CCCCCCCC(=O)O`: the inhibition stood at 29.8%.

For `Nc1cccc(-c2cc3c(Oc4cccc(O)c4)ncnc3[nH]2)c1`, the inhibition came out at 55.1%.

Take `COC(=O)N[C@H](C(=O)N1CCC[C@H]1C(=O)Nc1ccc([C@@H]2CC[C@@H](c3ccc(NC(=O)[C@@H]4CCCN4C(=O)[C@@H](NC(=O)OC)C(C)C)cc3)N2c2ccc(C(C)(C)C)cc2)cc1)C(C)C`: the inhibition came to 18.8%.

On to `OCc1cc([C@@H](O)CNCCCCCCOCCOCc2c(Cl)cccc2Cl)ccc1O`, for which the inhibition turned out to be 59.3%.

For the compound `NC(=O)Nc1sc(-c2ccc(F)cc2)cc1C(N)=O`, the inhibition worked out at 81.4%.

As to `CN(CCCN1c2ccccc2CCc2ccccc21)CC(=O)c1ccc(Cl)cc1`, the inhibition is 35.1%.

`N[C@@H](Cc1cc(-c2ccc(Cl)cc2Cl)cc(CP(=O)(O)O)c1O)C(=O)O`: the inhibition was 4.67%.

Consider `COc1nccc(-c2c(-c3ccc(F)cc3)ncn2[C@H]2CC[C@H](O)CC2)n1`, for which the inhibition was determined as -0.9%.

In the case of `O=C(/C=C/c1ccc2c(c1)OCO2)N1CCCCC1`, the inhibition turned out to be 97.2%.

In the case of `O=C(c1ccc(-c2ccc(Cl)cc2)o1)N(Cc1ccccn1)c1ccc(N2CCNCC2)cc1`, the inhibition was found to be 9.26%.

As to `C#Cc1cccc(Nc2ncnc3cc(OC)c(OCCCCCCC(=O)NO)cc23)c1`, the inhibition is 101%.

Consider `O=P(O)(O)OC[C@H]1OC(O)(COP(=O)(O)O)[C@@H](O)[C@@H]1O` (stereo partly specified), for which the inhibition stood at 8.76%.

Regarding `O=C1C(Cl)=C(N2CCOCC2)C(=O)N1c1ccc(Cl)c(Cl)c1`, the inhibition stood at 86%.

Regarding `C/C=C(/C(=C/C)c1ccc(O)cc1)c1ccc(O)cc1`, the inhibition was 0.77%.

For the compound `Cc1ccc(OCCSc2ncccn2)c(Br)c1`, the inhibition came to 99.3%.

In the case of `COc1ccc2cc3[n+](cc2c1OC)CCc1cc2c(cc1-3)OCO2`, the inhibition turned out to be -6.81%.

Turning to `COc1cccc([C@H](O)C2CCN(CCc3ccc(F)cc3)CC2)c1OC`, the inhibition came to -1.53%.

Regarding `O=c1[nH]cnc2c1cnn2[C@@H]1O[C@H](CO)[C@@H](O)[C@H]1O`, the inhibition worked out at 20.8%.

On to `CCCCC/C=C\C=C/CCCCCCCCC(=O)O`, for which the inhibition worked out at 13.9%.

Turning to `Cc1cc(-c2ccc(CC(=O)Nc3ccc(-c4cccnc4)cc3)cc2)ccn1`, the inhibition worked out at 37.6%.

Regarding `Cc1c(F)cccc1NC(=O)Nc1ccc(Cl)c(S(=O)(=O)[C@H]2CCCNC2)c1O`, the inhibition is 36.1%.

Take `O=C(O)C[C@H](O)C[C@H](O)CCc1c(C2CC2)nc2ccccc2c1-c1ccc(F)cc1`: the inhibition is 26%.

With `O=C(c1ccc(F)cc1)C1CCN(CCn2c(=S)[nH]c3ccccc3c2=O)CC1`, the inhibition was determined as 13.2%.

With `CCC(=O)NC[C@@H]1C[C@H]1c1cccc2c1CCO2`, the inhibition amounted to -8.79%.

For `Nc1nc(-c2nn(Cc3ccccc3F)c3ncccc23)ncc1C1CC1`, the inhibition turned out to be 34.9%.

As for `c1ccc(Oc2nc3ncnc-3c(NC3CCCCC3)[nH]2)cc1`, the inhibition was found to be -6.25%.

For the compound `O=[N+]([O-])c1cnc(Sc2nnc(O)n2-c2ccc3c(c2)OCCO3)s1`, the inhibition came out at 11.2%.

Take `O=c1c(-c2ccc(O)cc2)coc2cc(O)cc(O)c12`: the inhibition was 112%.

On to `CNC(=O)c1ccc2cc(C3(O)CCn4cncc43)ccc2c1` (stereo unspecified), for which the inhibition is 25.9%.

On to `Cc1nnsc1C(=O)Nc1ccc(-n2nc(C(F)(F)F)cc2C(F)(F)F)cc1`, for which the inhibition was 8.76%.

Turning to `CCCCOC(=O)c1ccc(N)cc1`, the inhibition worked out at 44.5%.

For the compound `C/N=C(/NC#N)NCCSCc1csc(NC(=N)N)n1`, the inhibition came to 4.88%.

As for `CC#CCOC(=O)c1c(C)nc2sc3c(c2c1N)CCC(O)C3` (stereo unspecified), the inhibition is 72.4%.

Take `C[n+]1ccccc1C=NO`: the inhibition is 0.38%.

For the compound `CC(C)(O)CNc1nc(Nc2ccnc(C(F)(F)F)c2)nc(-c2cccc(C(F)(F)F)n2)n1`, the inhibition was 36.2%.

On to `CN(C)CCC1(c2ccc(Cl)cc2)Cc2ccccc2C(=O)O1` (racemic), for which the inhibition was 3.8%.

For `C[n+]1cccc(C(=O)[O-])c1`, the inhibition came to 7.12%.

As for `Cn1nccc1Nc1nccc(-c2ccn([C@H](CO)c3ccc(Cl)c(F)c3)c(=O)c2)n1`, the inhibition was determined as 26.5%.

As for `CCCCOc1ccc(C(=O)CCN2CCCCC2)cc1`, the inhibition worked out at 4.77%.

For `COc1ccc(-c2coc3cc(O)ccc3c2=O)cc1`, the inhibition came to 99.6%.

For `CCCCCCCCCCCCCC[C@@H](O)[C@@H](O)[C@@H](N)CO`, the inhibition amounted to 0.56%.

In the case of `O=C(/C=C/c1ccc(O)cc1)c1ccc(O)cc1O`, the inhibition was found to be 98.6%.

Turning to `CC1CCC(NC(=O)N(CCCl)N=O)CC1` (stereo unspecified), the inhibition worked out at 48.2%.

Consider `O=C(O)C(=O)Cc1c[nH]c2ccccc12`, for which the inhibition was 20.3%.

On to `O=C1CNC(=O)CN1`, for which the inhibition turned out to be 16.6%.

As for `O=c1cc(N2CCOCC2)oc2c(-c3ccccc3)cccc12`, the inhibition came to 1.23%.

For the compound `Cn1cc(-c2cnc3ccc4ccc(CS(=O)(=O)NCc5ccccn5)cc4c(=O)c3c2)cn1`, the inhibition is -2.81%.

Regarding `CN1CCN(CCCN2c3ccccc3Sc3ccc(C(F)(F)F)cc32)CC1`, the inhibition was found to be 59.5%.

For the compound `C[C@@H]1C[C@H]2[C@@H]3CCC4=CC(=O)C=C[C@]4(C)[C@@]3(Cl)[C@@H](O)C[C@]2(C)[C@@]1(OC(=O)c1ccco1)C(=O)CCl`, the inhibition was -2.71%.

The inhibition is the drop in the measured response relative to a control, in per cent.
